Rows were chosen to be rich in hits. Some 19% of all compounds tested hit in one or more screens of this group.
DT40 TDP1 no CPT = qHTS for Inhibitors of human tyrosyl-DNA phosphodiesterase 1 (TDP1): qHTS in cells in absence of CPT. actives 15% (n = 420,000). DT40 Tdp1-/- hTDP1 cells, no CPT, ATP luminescence, 48 h. Potency, µM (series often up to 46.2 µM), without a hit: top-dose activity change, negative = growth inhibition, actives largely listed as inhibitors; further: potency means the concentration at half of the fitted maximal effect; nearly all actives have a fitted effect of over 55% in size
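Compound effects on proliferation are scored in DT40 Tdp1-/-;hTDP1 cells in the absence of CPT. ATP levels (CellTiter-Glo luminescence) are recorded after a ≥48 hr, 37 °C incubation.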
ELG1 DNA repair = ELG1-dependent DNA repair inhibition. actives 2.3% (n = 330,000). Potency, µM (series often up to 46.1 µM), without a hit: at the top dose activity change, negative = inhibition, usual class: inhibitors. HEK293T ELG1-luciferase reporter, luminescence, 16 h; DNA damage induced by 5-fluorouridine; further: potency means the concentration at half of the fitted maximal effect; nearly all actives have a fitted effect of over 55% in size
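Step one: seed 2,000 cells per well. Step two: pin-transfer compound or DMSO alongside 5-fluorouridine. Step three: incubate 16 hr, 37 °C, 5% CO2. Step four: add ONE-Glo, wait 30 min, read luminescence.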
Giardia killer = kills Giardia lamblia | Giardia lamblia trophozoite viability | activity change, % at 7.66 µM, hits read low | actives 0.15% (n = 340,000); in the data active means activity change below about -80%; inconclusive means between about -30% and that limit;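 further: parasites exposed to compound for two days anaerobically before the ATP read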
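Viability, read as ATP luminescence: trophozoites at 100 cells/well, compound added, 48 hrs anaerobic at 37 deg C, then 15-30 min room-temperature development before reading.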
TDP1 inh = TDP1 (human) enzyme inhibition. actives 0.28% (n = 350,000). Q9NUW8. recombinant TDP1, AlphaScreen DNA substrate cleavage. Potency, µM (top dose mostly 130 µM), for the others: at the highest dose activity change, negative = inhibition, most hits filed as inhibitors; further: potency means the concentration at half of the fitted maximal effect; nearly all actives have a fitted effect of over 40% in size
Target sequence (Q9NUW8 whole entry, looked up): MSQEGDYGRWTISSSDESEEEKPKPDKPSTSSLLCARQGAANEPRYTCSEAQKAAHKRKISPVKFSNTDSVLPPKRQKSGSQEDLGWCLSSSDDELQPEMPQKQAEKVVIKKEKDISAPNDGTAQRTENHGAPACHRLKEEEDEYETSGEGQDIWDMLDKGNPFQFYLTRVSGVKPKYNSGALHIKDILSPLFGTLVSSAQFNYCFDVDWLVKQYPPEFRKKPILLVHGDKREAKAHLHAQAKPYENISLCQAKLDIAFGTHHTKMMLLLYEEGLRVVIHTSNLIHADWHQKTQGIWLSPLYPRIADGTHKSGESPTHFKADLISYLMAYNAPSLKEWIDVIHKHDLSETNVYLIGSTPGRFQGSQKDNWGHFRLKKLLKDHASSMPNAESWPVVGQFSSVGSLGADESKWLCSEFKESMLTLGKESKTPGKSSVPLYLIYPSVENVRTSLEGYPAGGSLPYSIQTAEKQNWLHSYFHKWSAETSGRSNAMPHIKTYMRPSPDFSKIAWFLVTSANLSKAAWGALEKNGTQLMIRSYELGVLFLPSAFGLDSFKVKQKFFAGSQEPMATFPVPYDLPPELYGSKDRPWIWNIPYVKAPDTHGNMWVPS
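Tdp1 1 nM final; 15 min RT w/ cpd; substrate 15 nM, 5 min; beads 10 ug/ml, 10 min; AlphaScreen read. Neg ctrl: no enzyme.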
IL1B secr inh = inhibitors of inflammasome signaling (IL-1 beta secretion). activity change, % at 57.5 µM. actives 4.7% (n = 360,000). THP-1 LPS/ATP IL-1B secretion, AlphaLISA, 16 h; stronger effect = lower value; in the data active means activity change below about -50%; inconclusive means mostly about -30% to -49%
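Secreted IL-1B measured by AlphaLISA bead assay after 16 h compound exposure of THP-1 cells; compounds (final up to 57.5 uM) added 1 h before LPS (250 ng/mL) and ATP (1.25 mM) stimulation; lower signal means less secretion.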
TDP1 cell CPT = DT40-hTDP1 cell growth loss with CPT; Potency, µM (highest dose often 46.2 µM), for inactives: at the highest dose activity change, negative = growth inhibition, actives largely listed as inhibitors; actives 12% (n = 420,000); chicken DT40 Tdp1-/-;hTDP1 cells + 20 nM CPT, ATP luminescence, 48 h; AID 686979; further: potency means the concentration at half of the fitted maximal effect; nearly all actives have a fitted effect of over 55% in size
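Chicken DT40 Tdp1-/- cells complemented with human TDP1, 400 cells/well, exposed to compounds plus 20 nM camptothecin for at least 48 h at 37 C; viability read as ATP content by CellTiter-Glo luminescence.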
Active calls of the source: *; ? = inconclusive; · = not tested or not shown. Unless noted, the call rests on the fitted dose curve; in most records, active means well fitted curve in the direction sought with a large enough effect; inconclusive means small, poorly fitted or top-dose-only effect, or another doubt; inactive means no such curve, though single readings can be large; an effect the other way counts as inactive or inconclusive. On the % scale 0 is the no-effect control and ±100 the full control effect.

SMILES | DT40 TDP1 no CPT | ELG1 DNA repair | Giardia killer | TDP1 inh | IL1B secr inh | TDP1 cell CPT
O=C(NCC1CCCO1)c1cccc(C(=O)NCC2CCCO2)c1 (stereo unspecified) | ? | -3% | ? | · | 6 | -1%
CCCNc1nc(=S)n(-c2ccccc2)c(C)c1C(C)=O | -6% | 8% | -25 | -1% | 0 | -5%
O=C(c1cnccn1)N1CCC[C@@]2(CCN(Cc3ccccc3)C2)C1 | 24% | · | · | · | · | 10%
COc1ccc(CN2CCNC(=O)C2CC(=O)NCCCn2cccn2)c(OC)c1 (stereo unspecified) | -2% | -1% | 13 | 5% | 1 | 1%
Clc1ccc(CNc2ccc3nnc(-c4ccccc4)n3n2)cc1 | 4.1µM* | -4% | ? | -3% | -7 | 2.1µM*
OCC#CCSc1nnc(-c2cccc3ccccc23)o1 | · | ? | -5 | 2% | · | ·
O=C(NCC1CCCO1)c1ccc2[nH]c3c(c2c1)CCCC3 (stereo unspecified) | -21% | ? | -14 | 11% | -28 | -1%
COc1ccc2nc(SCC(=O)Nc3ccc4sc(C)nc4c3)c(C#N)cc2c1 | 8.2µM* | ? | -10 | 0% | 13 | 13µM*
Oc1ccc(-c2cn3ccccc3n2)cc1O | 13µM* | ? | -8 | · | 4 | 26µM*
O=C(c1cc(S(=O)(=O)N2CCOCC2)ccc1F)N(CCc1ccccc1)Cc1ccccc1 | 23µM* | -18% | 0 | · | ? | ?
CC[C@@]1(C(=O)OC)N[C@H](CN(C)C(=O)Nc2ccc(C)cc2)[C@@H]2C(=O)N(C)C(=O)[C@@H]21 | 8% | 6% | -14 | 0% | 34 | 2%
O=C(NCc1ccco1)c1ccc(N2CCCCC2)c([N+](=O)[O-])c1 | -27% | ? | 1 | 8% | ? | 1%
CCc1cccc(NC(=O)C2CCCN2S(=O)(=O)c2ccc3nc(-c4ccccc4)[nH]c3c2)c1 (stereo unspecified) | 8.2µM* | · | · | 8% | · | 7.3µM*
CCCCC(O)C(=O)Nc1cc(C(F)(F)F)ccc1Cl (stereo unspecified) | · | · | · | -5% | · | ·
CC12CCC3c4ccc(O)cc4CCC3C1CC(O)C2O (stereo unspecified) | -13% | ? | ? | · | 0 | -23%
O=C(N/N=C/c1cccnc1)c1ccccc1OCc1cccc(Br)c1 | ? | 21µM* | -5 | 5% | -26 | ?
O=C1NC(Cc2ccc(O)cc2)c2nc3ccc(Cl)cc3c(=O)n2-c2cc3ccccc3cc21 (stereo unspecified) | 5.2µM* | · | · | · | 20 | 6.5µM*
COc1ccc(CCNC(=O)CCc2c(C)nc3c4cccnc4nn3c2C)cc1OC | 1% | · | · | 6% | · | -12%
COc1ccc2c(c1)c(CC(=O)Nc1ccc(C)cc1)c(C)n2C(=O)c1ccc(Cl)cc1 | 21µM* | ? | 16 | -6% | 22 | ?
CCOC(=O)CN1C(=O)C(C)(C)Oc2ccc(C(=O)Nc3ccccc3)cc21 | ? | 13µM* | 15 | 4% | -23 | ?
CC1CC(C)CN(C(C)C(=O)Nc2cc(S(=O)(=O)N3CCCCC3)ccc2Cl)C1 (stereo unspecified) | 15µM* | 4% | 8 | 0% | -15 | ?
C[C@H](O)[C@@H]1C(=O)N2CCc3c([nH]c4ccccc34)[C@@H]2C[C@@H]1N(C)C(=O)Nc1cc(Cl)cc(Cl)c1 | ? | · | · | · | ? | 29µM*
Cc1[nH]c2ccccc2c1SCc1nnc(SCc2ccccc2)n1C | ? | -20% | -9 | 6% | -57* | -15%
N#CCC(=O)NN | -15% | · | · | 3% | · | -3%

Screening results deposited in PubChem by National Center for Advancing Translational Sciences (NCATS).
